About 3,300 (0.97%) of roughly 340,000 compounds were called active. This is one part of a sample in which actives are shown more often than they occur. A number with no mark means an inactive call.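 How the source made its calls: active means mean activation above about 17%, with every replicate also reaching it (limit read from the data, passing the limit was not always enough); inconclusive means only one of the two conditions met; inactive means the rest.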
The compounds below were run against Protein FosB (Mus musculus) (UniProt P13346) (assay: activators of delta FosB homodimer, primary screen, biochemical, fluorescence polarization, TAMRA-CDK5 oligo, single point (AID 493131;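 further: fluorescence polarization rise as delta FosB binds a TAMRA Cdk5 AP-1 oligo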)). Details: purified delta FosB, at 25 µM, hits give high values, percent of positive-control signal above neutral wells.
Protein FosB (Mus musculus), sequence (P13346 whole entry, looked up): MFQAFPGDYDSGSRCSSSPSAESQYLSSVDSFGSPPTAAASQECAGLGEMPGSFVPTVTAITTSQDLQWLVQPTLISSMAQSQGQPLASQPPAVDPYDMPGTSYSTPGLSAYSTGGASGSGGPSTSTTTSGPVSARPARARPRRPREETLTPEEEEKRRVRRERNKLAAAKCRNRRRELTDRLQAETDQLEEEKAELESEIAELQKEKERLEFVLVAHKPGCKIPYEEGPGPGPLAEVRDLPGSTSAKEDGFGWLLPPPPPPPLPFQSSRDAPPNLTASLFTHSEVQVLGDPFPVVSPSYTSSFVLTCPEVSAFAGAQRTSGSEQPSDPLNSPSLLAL

Structure (SMILES) | activation
COc1ccc(C2NC(=O)c3ccccc3N2)cc1 (stereo not given) | -0.293%
CC(=O)Nc1ccc(NC(=O)C(NS(=O)(=O)c2ccc3c(c2)OCCO3)C(C)C)cc1 (stereo not given) | 36.7% (active)
COC(=O)c1scc(C)c1NC(=O)CSc1ccc(Cl)cc1 | 35% (active)
CC(Sc1nc2cc(Cl)ccc2s1)C(=O)Nc1ccc2c(c1)OCO2 (stereo not given) | -3.52%
O=C(Cc1ccc(-n2c(=O)c3sccc3n(Cc3ccc(F)cc3)c2=O)cc1)NCc1ccco1 | 20.9% (active)
CCc1ccc(NC(=O)c2ccc(Cn3cc([N+](=O)[O-])cn3)cc2)cc1 | 4.46%
Cc1ccc(CC2CC(=O)N(c3ccc4c(c3)OCCO4)C2=O)cc1 (stereo not given) | -9.23%
CCOc1ccc2nc(N(CCN(C)C)C(=O)c3ccc4ccccc4c3)sc2c1 | 18.5% (active)
NC(=O)c1nnsc1-c1ccc(-c2snnc2C(N)=O)cc1 | 12.3%
Cc1ccc(NC(=O)CCC(=O)N2CCC(c3ccccc3)=N2)cc1S(=O)(=O)N1CCCCC1 | 10.2%
CC1=NN(c2cccc(Cl)c2)C(=O)C12CC(C)=C(C)CS2 (stereo not given) | -6.87%
CCOC(=O)COn1c(=O)c(-c2ccc(OCC)cc2)[n+]([O-])c2ccccc21 | -3.65%
COc1ccc(S(=O)(=O)N2CCC(C(=O)NCCC(=O)NCc3cccc(OC)c3)CC2)cc1 | -3.09%
COc1ccc(Cl)cc1NC(=O)CNc1ccccc1F | 0.137%
CC(=O)Nc1ccc(S(=O)(=O)NCC(=O)OCc2cc(=O)oc3ccc4ccccc4c23)cc1 | 38.6% (active)
CCOc1ccc(S(=O)(=O)N2CCN(C(=O)c3oc4ccccc4c3C)CC2)cc1 | -13.9%
Oc1ccc(C2Nc3cccc4cccc(c34)N2)cc1 | 58.9% (active)
Cc1nonc1NC(=O)CSc1nc2ccccc2cc1C#N | 5.77%
O=C(O)c1ccc(S(=O)(=O)c2ccccc2)s1 | 0.96%
COc1ccc2nc(/N=C(\N)NC(=O)Nc3ccccc3)nc(C)c2c1 | 52.1% (active)
COC(=O)c1ccc(C(=O)Nc2cc(Cl)ccc2Cl)cc1NC(=O)c1ccccc1C | -4.76%
O=c1c2ccccc2oc2nc3n(c(=O)c12)CCCS3 | -28.8%
Cc1cccc(CSc2nc3c(c(=O)n2C)SCC3)c1 | -8.87%

Structure (SMILES) | activation
CCOc1ccc(NC(=O)CSc2ncnc3c2sc2ccccc23)cc1 | -0.561%
C#Cc1ccc([C@@H]2C=C(C(=O)O)O[C@H](OCCCCO)C2)cc1 | -5.67%
Cc1sc2nc(CSCC(=O)Nc3c(Cl)cccc3Cl)[nH]c(=O)c2c1C | 32.5% (active)
O=C(CS(=O)(=O)c1ccccc1)Nc1ccc(S(=O)(=O)Nc2ccccn2)cc1 | 1.81%
CCCCCCCCCCOC(=O)Cn1c(COc2ccc(C)cc2)[n+](C)c2ccccc21 | 38.3% (active)
COc1ccc(C)cc1NC(=O)C(OC(=O)c1cccc(S(=O)(=O)N(C)c2ccccc2)c1)c1ccccc1 (stereo not given) | -8.39%
COc1cc(CNCc2ccc(OC)c3ccccc23)cc(OC)c1OC | -10.2%
CC(C)c1c(C(=O)N/N=C/c2ccc(-c3ccccc3)cc2)nnn1-c1nonc1N | -2.45%
Cc1cc(C)c(C#N)c(SCC(=O)Nc2ccccc2)n1 | 3.54%
O=C(Nc1c[nH]c(=O)[nH]c1=O)OCc1ccccc1 | 1.77%
COc1ccc(S(=O)(=O)N(C)CC(=O)Nc2ccc3c(c2)OCCO3)cc1OC | -3.7%
Cc1nnc(NC(=O)Nc2ccc(Cl)c(Cl)c2)s1 | 28.8% (active)
COc1ccc(N(CC(=O)N/N=C/c2cccc3c2OCCO3)S(=O)(=O)c2ccc(NC(C)=O)cc2)cc1 | -0.26%
O=C(Nc1ccc2ccccc2c1)/C(=C/c1cccc(Br)c1)NC(=O)c1ccco1 | 23% (active)
CCNC(=O)COC(=O)/C=C/c1c(C)nn(Cc2cccc(OC)c2)c1Cl | -7.6%
O=C(NCc1cccnc1)C12CC3CC(CC(C3)C1)C2 | 0.989%
COc1cc(-c2nnn(CC(=O)NCc3ccccc3)n2)cc(OC)c1OC | -0.135%
COc1ccc(/C=C/C(=O)Nc2c(C)nn(C)c2C)cc1COc1ccc(Br)cc1 | 21.7% (active)
COC(=O)C(C(=O)Nc1cccc(Cl)c1C)C1CCCC1 (stereo not given) | 0.709%
COc1ccc(CCN(Cc2cc3cccc(C)c3[nH]c2=O)C(=O)N2CCCC2)cc1OC | -15.7%
CCc1cccc(NC(=O)COC(=O)c2cc(=O)c3ccccc3o2)c1 | -5.91%
O=C(c1ccc(F)cc1)c1cn(Cc2ccc(F)cc2)c2cc3c(cc2c1=O)OCCO3 | -2.37%
O=C(CCCn1c(=O)[nH]c2cc(Cl)ccc2c1=O)NCCN1CCN(c2ccccc2)CC1 | -5.22%

Structure (SMILES) | activation
COc1cc(C2C(C(=O)Nc3ccc(F)cc3)=C(C)Nc3nc(CCCO)nn32)cc(OC)c1OC (stereo not given) | -9.9%
CC(Oc1cccc(NC(=O)c2cccs2)c1)C(=O)c1ccccc1 (stereo not given) | -3.07%
O=C(CSCc1ccc([N+](=O)[O-])cc1)Nc1cccc(C(=O)Nc2ccccc2C(=O)O)c1 | -3.8%
COC(=O)c1ccc(C23CC4(C2)[C@H](CN(Cc2cccnc2)[C@@H]4c2ccccc2)C3c2ccc(Cl)nc2)cc1 (stereo not given in full) | 23.5% (active)
COc1ccc(/C=C/C(=O)OCC(=O)N2CCN(S(=O)(=O)c3ccc(C)cc3C)CC2)cc1OC | 19.8% (active)
Cc1cc(=O)[nH]c2nnnn12 | -4.86%
CC(C)c1cc(C(=O)N/N=C/C(Br)=C/c2ccccc2)n[nH]1 | -3.49%
COCCOC(=O)C1=C(C)Nc2nc(C)nn2C1c1ccccc1 (stereo not given) | -7.61%
Cc1ccc(NC(=O)COC(=O)CCc2nc3ccccc3n2-c2ccccc2)c(C)c1 | -3.49%
c1ccc(CN2CCC(N=C3NN=C(c4ccc5c(c4)OCCO5)CS3)CC2)cc1 | 18.3% (active)
CN(CC(=O)Nc1ccc(Cl)cc1)C(=O)CNC(=O)c1ccc2ccccc2c1 | 38.6% (active)
CCOc1ccccc1NC(=O)Cn1nnc(C(=O)NCc2cccs2)c1N | 28.6% (active)
Oc1c(C(c2ccco2)N2CCC3(CC2)OCCO3)sc2ncnn12 (stereo not given) | -7.56%
COc1ccc(C2=Nc3cc(C)ccc3OC2)cc1 | -10.5%
CC(=NC1CCN(Cc2ccccc2)CC1)c1c(O)[nH]c(=O)[nH]c1=O | 6.14%
COc1ccc(NC(=O)C2CCN(S(=O)(=O)c3ccc4[nH]c(=O)oc4c3)CC2)c(OC)c1 | 1.87%
CS(=O)(=O)N(CC(=O)NCc1ccco1)c1ccc2c(c1)OCO2 | 2.32%
CS(=O)(=O)N(CC(=O)N1CCN(Cc2ccccc2)CC1)c1ccc2c(c1)OCCO2 | -2.7%
O=C(Nc1ccc(N2CCCC2=O)cc1)c1cncc(Br)c1 | -1.59%
Cc1cc(NC(=O)CSc2nnc(-c3ccco3)n2N)no1 | 2.33%
COc1cccc(CNC(=O)c2n[nH]c3ccccc23)c1 | -2.62%
COc1ccc(-c2cc(C(=O)n3cnc4ccccc43)c3ccccc3n2)cc1 | -10%
O=C(COc1ccccc1Cl)Nc1ccc(C(=O)c2ccc(C(=O)O)cc2)cc1 | -0.74%

Structure (SMILES) | activation
COc1ccc2sc(-c3ccc(N(C)C)cc3)c(C#CCO)c2c1 | -9.84%
Cc1ccc2nc(N(CCN(C)C)C(=O)C3=COCCO3)sc2c1 | -2.06%
COC(=O)CNC(=O)c1ccc(OC2CCN(C(=O)C3CC3)CC2)cc1 | 4.73%
Cc1ccc(-n2c(SCC(=O)Nc3ccc4c(c3)OCO4)nnc2-c2ccccn2)cc1 | -2.46%
CCN1CCN(c2nc(Nc3cccc(F)c3)nc(N)c2[N+](=O)[O-])CC1 | 10.8%
CN(C)CC(O)COc1ccc(C(C)(C)c2ccc(OCC(O)CN(C)C)cc2)cc1 (stereo not given) | 20% (active)
CC(C)C(OC(=O)c1cccs1)C(=O)NC1CCCCC1 (stereo not given) | 0.731%
Cc1ccc2c(c1)C1CN(C)CCC1N2S(=O)(=O)c1cccc(F)c1 (stereo not given) | 1.55%
OCCCNC(c1ccccc1)c1ccc(O)cc1 (stereo not given) | -0.537%
COc1ccc(NC(=O)CSc2nc(N)c(-c3ccccc3)c(=O)[nH]2)cc1 | -6.21%
Cc1ccc(NC(=O)C(CC(=O)O)C2CCCO2)c(C)c1 (stereo not given) | -0.253%
O=C(/C(=C/c1cccc(Cl)c1)c1nc2ccccc2[nH]1)c1ccccc1 | 0.879%
O=C(Nc1nc(-c2ccc(-c3ccccc3)cc2)cs1)c1cnccn1 | 21.9% (active)
Cc1nn(CC(=O)Nc2ccc(F)cc2)c(=O)c2ccccc12 | 0.886%
CC1(C)CC(=O)CC2(C1)NCC(c1ccccc1Cl)c1c2[nH]c2ccccc12 (stereo not given) | -13.7%
Cc1ccc(NC(=O)Nc2ccccc2)c(Br)c1 | -6.25%
CCOC(=O)CCC(NC(=O)c1ccc(CNc2nc3cc(C(F)(F)F)ccc3nc2C(=O)OCC)cc1)C(=O)OCC (stereo not given) | -4.97%
COc1ccc(OCC(O)CN(C)C(=O)C(C)Oc2ccccc2)cc1 (stereo not given) | 4.24%
CC(=O)NC(Cc1ccc(F)c(F)c1)C(=O)NC1CCN(c2nnnn2-c2ccccc2)CC1 (stereo not given) | -5.56%
COc1ccc(-c2cc3nc(C)c(CCC(=O)NC(C)CCc4ccco4)c(C)n3n2)c(OC)c1 (stereo not given) | -2.13%
CCN(C(=O)CSc1nc2ccccc2n1CC)C1CCS(=O)(=O)C1 (stereo not given) | -12.5%

Source: PubChem BioAssay AID493131 (Broad Institute, 2011)
